Bioassay records from PubChem BioAssay.
HIV Env fusion: HIV envelope-mediated fusion inhibition | 360,000 tested, 1.1% active | inhibition, % at 12.3 µM | HeLa-JRFL Env/CEM21 cell fusion, luciferase;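 active = mean replicate inhibition score of at least 50 and every replicate individually at or above 50; inconclusive = only one of the two criteria met; inactive = mean below 50 and not all replicates reaching 50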;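 also: 0% = plate neutral controls and 100% = maraviroc near 300 nM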
C2C12 statin: suppressors of simvastatin-induced myotoxicity in C2C12 myotubes. ATP luminescence, 48 h; scaled: DMSO 0, geranylgeraniol control 100. rescue of ATP level, % at 7.49 µM. 330,000 tested, 0.78% active. AID 602340;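 active = mean ATP rescue above about 67%, or every replicate alone reaching that limit, limit read from the data, passing the limit was not always enough; inconclusive = no clear call, values can overlap the other calls; inactive = mean under the limit and some replicate under it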;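 also: myotubes were challenged with 10 µM simvastatin during compound exposure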
miR-122 sensor: inhibitors of miR-122 in Huh7 cells | AID 602342 | 340,000 tested, 0.3% active | Huh7 miR-122 Renilla luciferase sensor, 48 h; neutral wells = 0, positive control = 100 | activation (reporter increase), % at 12.5 µM;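 active = mean replicate activation score at least 90 and every replicate individually at or above 90; inconclusive = only one of the two criteria met; inactive = neither criterion met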;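 also: higher luciferase means less miR-122 activity so hits act as miR-122 inhibitors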
GSIS activator: GLuc luminescence reporter in INS-1E cells, primary screen for activators of glucose-dependent secretion of insulin. INS-1E GLuc reporter insulin secretion, 2-3 h. 370,000 tested, 0.61% active. activation, % at 16.6 µM;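 active = lowest replicate activation of at least 40%, so every replicate reaches that level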;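 also: 0% = median of neutral control wells and 100% = median of IBMX positive control wells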
EWS-Fli block: inhibitors of EWS/Fli oncoprotein transcriptional activity; A673 NR0B1-luciferase reporter, viability-normalised; inhibition, % at 12.6 µM; 350,000 tested, 0.67% active; AID 651661;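 active = mean inhibition of at least 50% after viability correction, with every replicate also passing that limit; inconclusive = mean reaches 50% but only one of two replicates passes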;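 also: firefly luciferase signal divided by Alamar Blue viability fluorescence both relative to DMSO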
PAX8 inh HTS: PAX8 transcriptional activity inhibition | AID 652154 | 360,000 tested, 1.2% active | inhibition, % at 12.6 µM | RMG-I TPO-luciferase reporter, SteadyGlo, 24 h;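 active = mean replicate inhibition at least 60% with every replicate also reaching 60%; inconclusive = only one of the two criteria is met; inactive = mean below 60% and not all replicates reaching 60%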;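 also: luciferase light reporting Pax8 driven TPO promoter activity; plate controls were median of neutral control wells for no effect and mitoxantrone controls for full effect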
An asterisk follows results filed as active; ? = inconclusive; · = not tested or not shown; [ ] = dose if it differs, or a comment. Shown are actives, neighbours in structure and some others; about 3.1% of the full set was active somewhere.

SMILES	HIV Env fusion	C2C12 statin	miR-122 sensor	GSIS activator	EWS-Fli block	PAX8 inh HTS
COc1cc(NC(=O)c2nccnc2N)cc(C(=O)Nc2cccc(C(F)(F)F)c2)c1	18	-8	-2	-13	23	76*
CCOc1ccc(CCNS(=O)(=O)c2cn(C)cn2)cc1OCC	-16	26	1	60*	·	2
O=C1CC(C(=O)N(c2ccccc2)C(C(=O)NC2CCCC2)c2ccncc2)CS1 (configuration not stated)	10	3	-10	10	-5	0
COC(=O)[C@H](CC(C)C)NS(=O)(=O)N[C@@H](CC(C)C)C(=O)OC	-22	6	-8	7	2	-7
CCOc1ccc(NC(=O)NCc2ccccn2)cc1	58*	4	·	19	-10	-13
CC(=O)Nc1ccc2c(c1)n(C)c(=O)n2C	-39	-4	·	·	·	·
CC1=CC2=NC(=O)/C(=C/c3cccn3Cc3ccccc3)C(=N)N2O1	19	20	2	12	5	5
Cc1ccc(C)c(S(=O)(=O)Nc2ccc3scnc3c2)c1	·	-17	158*	·	·	·
CC(NNC(=S)N1CCN(c2ccccn2)CC1)c1nccc2ccccc12 (configuration not stated)	-20	·	18	0	26	72*
C[C@H](CO)N1C[C@H](C)[C@H](CN(C)C(=O)NC2CCCCC2)Oc2ccc(NC(=O)Cc3ccccc3)cc2C1=O	6[16.7 µM]	-17	7[16.7 µM]	9	-1	4
C[C@H](CO)N1C[C@H](C)[C@@H](CN(C)Cc2ccc(Cl)c(Cl)c2)OCCCC[C@H](C)Oc2ccc(NC(=O)Nc3ccc(C(F)(F)F)cc3)cc2C1=O	12[16.7 µM]	-64	6[16.7 µM]	6	-1	84*
CCOc1ccc(-c2nc(CSc3nnc(N)s3)cs2)cc1OC	·	14	-2	57*	·	·
Cc1ccc(S(=O)(=O)N(C)C[C@H]2Oc3cc(C#Cc4ccncc4)ccc3S(=O)(=O)N([C@@H](C)CO)C[C@@H]2C)cc1	·	-22	57[16.7 µM]	-11	22	103*
CCN(CC)S(=O)(=O)c1cc(OC)ccc1N=Nc1ccc(O)c2ncccc12	51	-159	-24	14	28	96*
O=C1CCCC2=C1C(c1cccs1)Nc1ccccc1N2 (configuration not stated)	87*	·	·	-1	·	8
Nc1nnc(SC2CC(=O)N(c3ccccc3)C2=O)s1 (configuration not stated)	58*	6	-4	·	·	·
C=CCn1cc(-c2ccccc2)cc(C#N)c1=O	·	141*	-4	·	·	·
CN(C)CCCNC(=O)C[C@H]1CC[C@H](NC(=O)c2ccccc2F)[C@@H](CO)O1	-2[16.7 µM]	-16	·	·	-10	5
Cc1nc(C(=O)Nc2ccc(Cl)cc2)sc1C1(C)CC(c2cccc([N+](=O)[O-])c2)=NO1 (configuration not stated)	55*	2	·	7	18	6
COc1ccc(NC(=O)N(C)C[C@H]2Oc3c(NS(=O)(=O)c4ccc(OC)cc4)cccc3C(=O)N([C@@H](C)CO)C[C@H]2C)cc1	-30[16.7 µM]	15	6[16.7 µM]	-6	2	-14
CC(=O)Oc1cc(OC(C)=O)c2c(C)cc(=O)oc2c1	·	97*	2	·	·	·
COc1cccc(/C=C2\SC(=S)N(CCCC(=O)N3CCCC3)C2=O)c1	3	15	·	-34	·	36
C[C@H](CO)N1C[C@H](C)[C@H](CN(C)S(=O)(=O)c2ccccc2)OCCCC[C@H](C)Oc2ccc(NS(C)(=O)=O)cc2C1=O	-5[16.7 µM]	?	-3[16.7 µM]	7	6	-3
Cc1cc(S(=O)(=O)Nc2cccnc2)c(C)s1	-10	-23	10	·	·	0
CCc1c(C)sc(NC(=O)c2cc(-c3ccc(OC)c(OC)c3)on2)c1C#N	-156	10	-3	80*	·	·
SMILES	HIV Env fusion	C2C12 statin	miR-122 sensor	GSIS activator	EWS-Fli block	PAX8 inh HTS
CC1(C)CC(=O)C(C=NC2CC(C)(C)NC(C)(C)C2)=C(O)C1	·	9	·	44*	·	·
CCN1CCN(Cc2ccc(NC(=O)c3cc(NC(=O)c4ccno4)cc(OC)c3)cc2C(F)(F)F)CC1	28	-19	-8	-4	27	-10
CCCNC(=O)N(C)C[C@@H]1Oc2cc(C3=CCCCC3)ccc2S(=O)(=O)N([C@@H](C)CO)C[C@@H]1C	-154[16.7 µM]	95*	9[16.7 µM]	-1	0	16
CC1CCC(C(C)C)C(OC(=O)C[n+]2cccc(C(N)=O)c2)C1 (configuration not stated)	-9	2	0	·	·	·
COC(=O)CN(C(=S)Nc1ccc(F)cc1)C1CC(=O)N(c2ccc(OC)cc2)C1=O (configuration not stated)	71*	14	3	·	·	·
Cc1cc(C)n(-c2nc3ccccc3c(=O)n2OCCOc2ccccc2)n1	·	99*	5	10	·	·
COc1cccc(S(=O)(=O)N[C@H]2CC[C@@H](CC(=O)NCc3ccc(F)cc3)O[C@H]2CO)c1	-3[16.7 µM]	2	·	-1	0	-3
Cc1ccccc1OCC(=O)NNC(=O)Nc1ccc(Cl)cc1	·	-34	144*	·	·	·
CC1Oc2ccccc2N(Cc2cccc(F)c2)C1=O (configuration not stated)	14	3	-4	43*	-6	-6
CN(C)CC(=O)N1CC[C@@H]2[C@H]1c1cc(Br)ccc1N(C)[C@@H]2CO	·	-21	-8[16.7 µM]	8	3	8
Cc1ccc(S(=O)(=O)N(C)C[C@H]2Oc3ccc(NC(=O)NC4CCCCC4)cc3C(=O)N([C@H](C)CO)C[C@@H]2C)cc1	·	-104	-4[16.7 µM]	-15	3	-16
FC(F)(F)c1ccc(CN2C[C@@H]3C(c4ccc(C(F)(F)F)cc4)C4(c5cccnc5)CC3(C4)[C@H]2c2ccccc2)cc1 (some centres not stated)	-8	119*	-4	-28	29	32
C[C@H]1CN([C@@H](C)CO)C(=O)Cc2cc(NS(=O)(=O)c3ccc(F)cc3)ccc2O[C@H]1CN(C)S(=O)(=O)c1ccccc1	17[16.7 µM]	34	-8[16.7 µM]	-6	-2	·
C[C@H](CO)N1C[C@H](C)[C@@H](CN(C)CC2CC2)Oc2c(NC(=O)NC3CCCCC3)cccc2C1=O	-23[16.7 µM]	-9	51[16.7 µM]	2	-14	11
COc1ccc(Cc2nnc(NC(=O)Cc3cccs3)s2)cc1OC	20	24	-7	153*	·	16
O=C(c1ccccc1)N1CC(=O)N2[C@H](CO)[C@H](c3ccc(/C=C/c4ccccc4)cc3)[C@H]2C1	·	·	·	-22	·	·
O=C(C1CC(c2ccccc2O)=NO1)N1CCCC1 (configuration not stated)	·	-47	4	5	-34	·
Cc1ccc(-c2ccc3c(c2)O[C@H](CN(C)C(=O)C2CCCCC2)[C@H](C)CN([C@H](C)CO)S3(=O)=O)cc1	-5[16.7 µM]	-60	-7[16.7 µM]	-9	-2	·
